Out of some 39,000 compounds screened, about 1,500 (3.8%) were called active. What follows is part of a selection rich in actives, with near analogues and random picks from the rest.
Each compound was assayed on HSkMC (human skeletal muscle cells) (assay: cytotoxicity call (relative viability < 0.9)). Conditions: 10 µM.

| SMILES | cytotoxicity call |
| --- | --- |
| C[C@H]1CCCCO[C@@H](CN(C)Cc2ccccc2)[C@@H](C)CN([C@@H](C)CO)C(=O)c2cc(NC(=O)Nc3cccc4ccccc34)ccc2O1 | active |
| CCCCCCc1ccc(O)cc1O [listing 2 of 2 here] | active |
| Cc1ccc(S(=O)(=O)N[C@@H]2CC[C@H](CC(=O)NCc3ccc(Cl)c(Cl)c3)O[C@H]2CO)cc1 | inactive |
| C[C@@H]1CN([C@H](C)CO)S(=O)(=O)c2ccc(-c3cccnc3)cc2O[C@H]1CN(C)C(=O)c1cccc(F)c1 | inactive |
| COc1ccc2cc(S(=O)(=O)N[C@H](CC(=O)N[C@H](Cc3ccc(CN4[C@H](C)CCC[C@@H]4C)cc3)C(=O)N(C)C(C)C)c3ccc4c(c3)OCO4)ccc2c1 | inactive |
| C[C@@H]1CCCCO[C@@H](CN(C)C(=O)Cc2ccccc2)[C@H](C)CN([C@@H](C)CO)C(=O)c2cc(NS(=O)(=O)c3ccc(Cl)cc3)ccc2O1 | inactive |
| CC(N)(Cc1ccc(O)c(O)c1)C(=O)O (stereo not given) [listing 2 of 2 here] | inactive |
| O=C(O)CSCC(=O)N1CCCCC1 | inactive |
| CC(N)(Cc1ccc(O)c(O)c1)C(=O)O (stereo not given) [listing 1 of 2 here] | inactive |
| CCCCCCc1ccc(O)cc1O [listing 1 of 2 here] | active |
| C[C@@H]1CN([C@H](C)CO)S(=O)(=O)c2ccc(C#CC3(O)CCCC3)cc2O[C@H]1CN(C)C(=O)c1ccncc1 | inactive |
| C[C@@H]1CN([C@H](C)CO)C(=O)Cc2cc(NC(=O)c3ccncc3)ccc2O[C@@H]1CN(C)Cc1ccc(-c2ccccc2)cc1 | active |
| CO[C@H]1CN(C)C(=O)c2cc(NC(=O)c3ccc(F)cc3)ccc2OC[C@@H](C)N(C(=O)CN(C)C)C[C@@H]1C | inactive |
| C[C@@H]1CN([C@H](C)CO)C(=O)Cc2cc(NC(=O)Nc3ccc(F)cc3)ccc2O[C@H]1CN(C)CC1CCCCC1 | inactive |
| COc1ccc([Si](C)(C)[C@H]2[C@H](CC(=O)N(CCO)Cc3ccccc3)O[C@@]3(C(=O)N(C)c4c(Br)cc(C)cc43)[C@@H]2C)cc1 | inactive |
| O=C(O[C@@H]1O[C@H]2COC(=O)c3cc(O)c(O)c(O)c3-c3c(cc(O)c(O)c3O)C(=O)O[C@@H]([C@H]1O)[C@@H]2O)c1cc(O)c(O)c(O)c1 | inactive |
| C[C@@H]1CN([C@@H](C)CO)C(=O)c2cccc(NC(=O)Nc3cccc4ccccc34)c2O[C@@H]1CN(C)S(=O)(=O)c1cccs1 | inactive |
| C[C@@H]1CN([C@H](C)CO)C(=O)c2cc(NC(=O)NC3CCCCC3)ccc2O[C@@H](C)CCCCO[C@@H]1CN(C)Cc1ccc(C(F)(F)F)cc1 | inactive |
| CC(C)NC(=O)N[C@@H]1C=C[C@@H](CC(=O)O)O[C@@H]1CO | inactive |
| C[C@@H]1CN([C@@H](C)CO)C(=O)c2cc(NS(=O)(=O)c3cn(C)cn3)ccc2O[C@H]1CN(C)Cc1ccc(C(=O)O)cc1 | inactive |
| C[C@@H]1CCCCO[C@@H](CN(C)S(=O)(=O)c2ccccc2)[C@H](C)CN([C@H](C)CO)C(=O)c2cc(NS(=O)(=O)c3ccc(Cl)cc3)ccc2O1 | inactive |
| NS(=O)(=O)c1ccc2c(c1)COC2 | inactive |

| SMILES | cytotoxicity call |
| --- | --- |
| Cc1ccc(S(=O)(=O)N(C)C[C@H]2Oc3ccc(NC(=O)Nc4ccc(C(F)(F)F)cc4)cc3C(=O)N([C@@H](C)CO)C[C@@H]2C)cc1 | inactive |
| COc1ccc(S(=O)(=O)Nc2ccc3c(c2)C(=O)N([C@@H](C)CO)C[C@H](C)[C@@H](CN(C)Cc2ccc(C(F)(F)F)cc2)OCCCC[C@H](C)O3)cc1 | inactive |
| Clc1ccc(-c2nnc(Nc3ccccc3)s2)c(Cl)c1 | inactive |
| C[C@@H]1CN([C@H](C)CO)C(=O)Cc2cc(NC(=O)Nc3ccc(C(F)(F)F)cc3)ccc2O[C@H]1CN(C)Cc1ccncc1 | inactive |
| C[C@@H]1CN([C@H](C)CO)C(=O)c2cccc(NC(=O)Nc3ccccc3)c2O[C@@H]1CN(C)Cc1ccc(Cl)c(Cl)c1 | inactive |
| C[C@H](CO)N1C[C@H](C)[C@@H](CN(C)S(=O)(=O)c2ccccc2)Oc2ncc(C#Cc3ccccc3F)cc2C1=O | inactive |
| O=C(C[C@@H]1C[C@H]2c3cc(NC(=O)NC4CCCC4)ccc3O[C@H]2[C@H](CO)O1)NCc1ccc(-c2ccccc2)cc1 | active |
| COc1ccc(C#Cc2ccc3c(c2)[C@]2(C(=O)N3)[C@H](C(=O)Nc3nc4ccccc4s3)[C@H]3C(=O)O[C@H](c4ccccc4)[C@H](c4ccccc4)N3[C@@H]2c2ccc(O)cc2)cc1 | inactive |
| C[C@@H]1CCCCO[C@@H](CN(C)Cc2ccc(C(F)(F)F)cc2)[C@@H](C)CN([C@H](C)CO)C(=O)c2cc(NS(C)(=O)=O)ccc2O1 | inactive |
| COc1ccc(S(=O)(=O)N[C@H]2C=C[C@H](CC(=O)NCCc3ccncc3)O[C@H]2CO)cc1 | inactive |
| Cc1noc(C)c1S(=O)(=O)Nc1ccc2c(c1)C(=O)N([C@H](C)CO)C[C@H](C)[C@@H](CN(C)S(=O)(=O)c1ccccc1)O2 | inactive |
| COc1cc(C=CC(=O)N2CCCCCCC2)cc(OC)c1OC | inactive |
| CO/N=C1\C[C@]2(C[C@@H]3C[C@@H](C/C=C(\C)C[C@@H](C)/C=C/C=C4\CO[C@@H]5[C@H](O)C(C)=C[C@@H](C(=O)O3)[C@]45O)O2)O[C@H](/C(C)=C/C(C)C)[C@H]1C | active |
| C[C@@H]1CN([C@@H](C)CO)C(=O)c2cc(NC(=O)Nc3ccc(C(F)(F)F)cc3)ccc2O[C@@H](C)CCCCO[C@@H]1CN(C)Cc1ccccc1 | inactive |
| C[C@H]1CCCCO[C@H](CN(C)C(=O)Nc2cccc3ccccc23)[C@@H](C)CN([C@@H](C)CO)C(=O)c2cc(NC(=O)c3ccncc3)ccc2O1 | inactive |
| C[C@@H]1CN([C@H](C)CO)C(=O)CCCn2nncc2CO[C@@H]1CN(C)C(=O)Nc1cccc(Oc2ccccn2)c1 | inactive |
| C[C@H]1CN([C@@H](C)CO)C(=O)c2cccc(NC(=O)Nc3ccc(C(F)(F)F)cc3)c2O[C@@H]1CN(C)C(=O)NC1CCCCC1 | active |
| COc1ccc(S(=O)(=O)N(C)C[C@@H]2OCCCC[C@@H](C)Oc3ccc(NC(=O)c4ccccc4)cc3C(=O)N([C@H](C)CO)C[C@H]2C)cc1 | inactive |
| C[C@H](CO)N1C[C@H](C)[C@H](CN(C)Cc2ccc(C(F)(F)F)cc2)Oc2c(NC(=O)Nc3ccccc3)cccc2C1=O | inactive |
| C[C@H](CO)N1C[C@H](C)[C@H](CN(C)Cc2ccc(C(F)(F)F)cc2)Oc2c(NC(=O)Nc3ccc4c(c3)OCO4)cccc2C1=O | inactive |
| C/C=C/c1cccc(-c2nc(C(=O)NCc3ccccc3)cc3c2[C@H](CCO)N([S@@](=O)C(C)(C)C)C3)c1 | inactive |
| C=CCC[C@@H](Cc1ccc(F)cc1)C(=O)OC[C@H]1CCCN1C(=O)[C@@H](CC=C)CC(=O)N(CCO)Cc1ccccc1 | inactive |

| SMILES | cytotoxicity call |
| --- | --- |
| C[C@@H]1CN([C@H](C)CO)C(=O)c2cc(NC(=O)Nc3ccc(C(F)(F)F)cc3)ccc2O[C@H]1CN(C)C(=O)Nc1cccc2ccccc12 | inactive |
| CC(=O)OC1CC(C)(C)C(=C=C/C(C)=C/C=C/C(C)=C/C=C/C=C(C)/C=C/C=C(\C)C(=O)CC23OC2(C)CC(O)CC3(C)C)C(C)(O)C1 (stereo not given) | inactive |
| OC[C@H]1O[C@H](n2cnc3cncnc32)[C@@H](O)[C@@H]1O | active |
| CC(C)[C@@H](CC[C@@H](C)[C@H]1CC[C@H]2[C@@H]3[C@H](O)C[C@H]4C[C@@H](NCCCNCCCCN)CC[C@]4(C)[C@H]3CC[C@]12C)OS(=O)(=O)O | active |
| COc1ccc(CCNC(=O)[C@@]2(Sc3ccc(C)cc3)CC(=O)N(C(C)C)[C@@H]2c2ccc(CO)cc2)cc1 | inactive |
| C[C@H](CO)N1C[C@H](C)[C@H](CN(C)C(=O)Nc2ccc(C(F)(F)F)cc2)Oc2ccc(NC(=O)Nc3ccc(C(F)(F)F)cc3)cc2C1=O | inactive |
| C[C@H]1CN([C@@H](C)CO)C(=O)Cc2cc(NC(=O)CCC(F)(F)F)ccc2O[C@H]1CN(C)S(=O)(=O)c1cccs1 | inactive |
| CN1C2CCC1CC(OC(c1ccccc1)c1ccccc1)C2.CS(=O)(=O)O (stereo not given) | inactive |
| C[C@@H]1CN([C@@H](C)CO)C(=O)Cc2cc(NC(=O)Nc3ccc(F)cc3)ccc2O[C@H]1CN(C)Cc1ccc(Oc2ccccc2)cc1 | inactive |
| C[C@H]1CN([C@@H](C)CO)C(=O)c2c(c3ccccc3n2C)-c2ccccc2CO[C@@H]1CN(C)Cc1cccc(C(F)(F)F)c1 | active |
| C[C@H]1CN([C@@H](C)CO)C(=O)Cc2cc(NS(=O)(=O)c3ccc(F)cc3)ccc2O[C@H]1CN(C)Cc1ccc(-c2ccccc2)cc1 | active |
| C[C@@H]1CN([C@H](C)CO)C(=O)c2cccc(NC(=O)C3CC3)c2O[C@H]1CN(C)S(=O)(=O)c1ccc(Cl)cc1 | inactive |
| CC(C)NC(=O)N1Cc2cc(C(=O)NC3CCCCC3)nc(-c3cccc(-c4cccnc4)c3)c2[C@@H]1CCO | inactive |
| COc1ccc(NC(=O)Nc2ccc3c(c2)C(=O)N([C@@H](C)CO)C[C@@H](C)[C@H](CN(C)S(=O)(=O)c2ccc(Cl)cc2)OCCCC[C@@H](C)O3)cc1 | inactive |
| Cc1ccc(S(=O)(=O)Nc2ccc3c(c2)C(=O)N([C@H](C)CO)C[C@H](C)[C@@H](CN(C)Cc2ccc(Cl)c(Cl)c2)OCCCC[C@H](C)O3)cc1 | inactive |
| C[C@@H]1CN([C@H](C)CO)C(=O)Cc2cc(NS(=O)(=O)c3ccccc3)ccc2O[C@H]1CN(C)Cc1ccc(Cl)c(Cl)c1 | active |
| C[C@@H]1CCCCO[C@@H](CN(C)C(=O)Nc2cccc3ccccc23)[C@H](C)CN([C@H](C)CO)C(=O)c2cc(NC(=O)CCC(F)(F)F)ccc2O1 | inactive |
| C=CCNC1=C2C[C@@H](C)C[C@H](OC)[C@H](O)[C@@H](C)/C=C(\C)[C@H](OC(N)=O)[C@@H](OC)/C=C\C=C(/C)C(=O)NC(=CC1=O)C2=O | active |
| C[C@@H]1CCCCO[C@H](CN(C)S(C)(=O)=O)[C@@H](C)CN([C@@H](C)CO)C(=O)c2cc(NS(=O)(=O)c3ccccc3)ccc2O1 | inactive |
| C[C@@H]1CN([C@H](C)CO)C(=O)CCCn2cc(nn2)CO[C@@H]1CN(C)S(=O)(=O)c1cccc(C#N)c1 | inactive |
| Cc1cc(C)c(NC(=O)CN(CC(=O)O)CC(=O)O)c(C)c1Br | inactive |

Source: the antibiotic and cytotoxicity screens of Wong et al. (2023)
